High-throughput results: PubChem BioAssay, several laboratories
A selection: hits, their analogues and other compounds. The true share with any hit is near 4%.
Mtb FBA inh – inhibits M. tuberculosis FBA enzyme; P9WQA3; inhibition, % at 1 µM; purified M. tuberculosis FBA, fluorescence read-out; 360,000 compounds, 2.3% hits; in the data active means inhibition above about 27%;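 further: 0% = vehicle and 100% = reference inhibitor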
Target sequence (P9WQA3 whole entry, looked up): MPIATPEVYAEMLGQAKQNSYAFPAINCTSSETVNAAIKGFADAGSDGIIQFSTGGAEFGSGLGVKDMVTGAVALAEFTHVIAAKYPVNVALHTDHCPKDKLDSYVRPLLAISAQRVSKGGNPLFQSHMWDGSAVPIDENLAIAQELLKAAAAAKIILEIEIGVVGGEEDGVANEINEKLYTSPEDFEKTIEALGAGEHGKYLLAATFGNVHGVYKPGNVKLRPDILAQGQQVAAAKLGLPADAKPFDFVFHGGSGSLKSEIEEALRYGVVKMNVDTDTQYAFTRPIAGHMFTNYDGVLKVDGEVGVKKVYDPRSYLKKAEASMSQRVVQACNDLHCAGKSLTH
Mtb betalactam – beta-lactam sensitization of Mtb H37Rv. AID 434955. 330,000 compounds, 0.27% hits. M. tuberculosis H37Rv growth with meropenem, percent inhibition. inhibition, % at 25 µM; call rule not given here;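 further: growth measured after seven days incubation then overnight dye step; 0% = bacteria only wells and 100% = bacteria with antibiotic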
RecA splice inh – Mtb RecA intein splicing inhibition; inhibition, % (test concentration not listed); 290,000 compounds, 0.75% hits; P9WHJ3; cell-free RecA intein splicing, fluorescence; in the data active means inhibition above about 30%; inconclusive means no clear call, values can overlap the other calls;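 further: 0% = vehicle wells and 100% = reference inhibitor control wells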
GDH-TPI counter – counter-screen for M. tuberculosis FBA inhibitors: GDH-TPI coupled enzymes | GDH-TPI coupled enzyme counterscreen, NADH absorbance | inhibition, % at 4.8 µM | 360,000 compounds, 1.2% hits; in the data active means inhibition above about 30%;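 further: 0% = DMSO wells and 100% = wells lacking the enzyme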
Rv3671c inh – inhibits the M. tuberculosis serine protease Rv3671c; P9WHR9; AID 2606; 320,000 compounds, 0.048% hits; inhibition, % at 5.96 µM;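 further: extracellular domain of Rv3671c used as enzyme; 0% = enzyme with DMSO and 100% = no enzyme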
Mtb UGM inh – Mtb UDP-galactopyranose mutase inhibition. purified UGM, fluorescence polarization probe displacement. 320,000 compounds, 0.06% hits. P9WIQ1. inhibition, % at 10 µM; in the data active means inhibition above about 10%, passing the limit was not always enough; inconclusive means no clear call, values can overlap the other calls
Rv3671c cf – confirmation of M. tuberculosis Rv3671c protease inhibitors; 140 compounds, 40% hits; shares compounds with Rv3671c inh; inhibition, % at 5.96 µM; AID 2761
* = called active by the depositor; ? = inconclusive; . = no result given; + = active, no number. Unless noted, no stated cut-off is given here; in the data, active means inhibition above about 38%; inactive means the rest.

SMILES	Mtb FBA inh	Mtb betalactam	RecA splice inh	GDH-TPI counter	Rv3671c inh	Mtb UGM inh	Rv3671c cf
Cc1sc(-c2ccncc2)nc1OC(=O)c1ccccc1	2.7	27.4	1.0	8.8	44.1*	2.4	60.9*
O=C(N/N=C/c1cc([N+](=O)[O-])ccc1O)NC12CC3CC(CC(C3)C1)C2	-2.7	57.2	1.9	18.8	51.9*	1.1	19.8
COc1ccc(CCn2c(=N)c(C(=O)NC3CCCC3)cc3c(=O)n4cccc(C)c4nc32)cc1	3.0	93.7	-12.9	15.1	-1.3	-5.0	.
CC(C)C(NS(=O)(=O)c1ccc2c3c(cccc13)C(=O)N2)C(=O)O (stereo unspecified)	15.2	-12.0	-36.4	15.0	-5.0	-0.1	.
O=[N+]([O-])c1cc(Cl)cc(/C=N/NC(=S)Nc2ccc(S(=O)(=O)N3CCOCC3)cc2)c1O	-10.2	39.8	.	19.9	57.9*	3.4	14.3
COc1cc(C=NNc2ccc(S(=O)(=O)Nc3ccccc3C(=O)O)cc2[N+](=O)[O-])ccc1O	-5.6	3.5	.	30.0	47.1*	2.4	41.6*
CC(=O)[C@]1(O)Cc2c(O)c3c(c(O)c2[C@@H](O[C@H]2C[C@H](N)[C@H](O)[C@H](C)O2)C1)C(=O)c1ccccc1C3=O	.	98.7	-16.1	.	69.1*	70.3*	81.3*
O=c1oc(-c2ccccc2Br)nc2ccccc12	2.5	60.9	29.1	-3.5	39.6*	-2.7	65.9*
CCN1/C(=C/C=C/c2oc3ccc(-c4ccccc4)cc3[n+]2CC)Oc2ccc(-c3ccccc3)cc21	-18.7	94.8	-7.6	12.2	59.5*	?	-16.5
c1ccc(CCN2CN=C(Nc3nc4ccccc4s3)NC2)cc1	-1.0	95.1	4.7	1.5	78.0*	-0.8	8.7
O=C1C(CSCc2ccccc2)NC(=S)N1c1ccccc1 (stereo unspecified)	2.5	-0.5	6.4	-3.1	98.1*	0.1	59.5*
COc1ccc(OC)c(CN2CCN(C(=O)c3ccc(NS(=O)(=O)c4cccc([N+](=O)[O-])c4)cc3)CC2)c1	-3.4	-10.9	-5.9	3.6	-1.1	4.9	.
N#CCN(CC#N)C(=O)C1c2ccccc2Oc2ccccc21	-1.0	-0.8	0.7	5.5	103.8*	8.5	5.0
Cc1ccc(OCCn2cc(/C=N/NC(=O)c3ccncc3)c3ccccc32)cc1	1.7	98.2	0.4	27.6	40.2*	3.9	26.3
CCN(c1ccccc1)S(=O)(=O)c1ccc(N2CCN(c3ccc(OC)cc3)CC2)nc1	-2.0	-9.9	.	3.5	101.6*	0.9	-6.0
COc1ccc(CNC(=O)c2ccc(-c3c(C)noc3C)c3ccoc23)cc1OC	2.4	.	.	8.2	.	.	.
O=C(CS(=O)(=O)c1ccc(F)cc1)Nc1nnc(-c2ccccc2Cl)o1	-0.6	-12.2	0.5	10.2	-8.0	5.1	.
Cc1ccc(C[n+]2ccccc2)cc1	1.0	-3.1	1.6	1.3	-8.8	2.0	.
O=S(=O)(NCc1ccc(F)cc1)c1ccccc1Br	0.6	0.8	.	-8.1	-11.4	2.7	.
C=CCNC(=S)N1CCN(C2CCCCC2)CC1	3.8	-3.4	1.6	-9.0	40.4*	0.8	-1.0
O=C(NCCCN1CCOCC1)c1cc2ccccc2cc1O	2.1	-5.2	-19.7	-3.8	4.5	-0.2	.
COc1ccc(/C=C(/NC(=O)c2ccccc2)C(=O)NCc2ccncc2)cc1	1.6	2.0	0.3	15.3	-6.7	1.9	.
COc1ccc(OC)c(CN2CCN(C(=O)c3ccc(S(=O)(=O)Nc4ccccc4F)cc3)CC2)c1	3.6	-8.0	.	6.1	-0.4	0.1	.
COc1ccccc1Cn1c(=O)oc2ccccc21	-1.1	.	.	7.1	.	.	.
COc1ccc(C(=O)N/N=C/c2cc3ccccc3[nH]c2=S)cc1	1.1	39.9	14.5	26.4	43.8*	4.6	45.4*
COc1cccc(NC(=O)COC(=O)CNC(=O)C2CCCCC2)c1	0.3	-5.3	.	-3.9	-2.7	-0.7	.
CC(C)Cc1nc(NCCN2CCOCC2)c(C#N)c2c1COC(C)(C)C2	4.5	-8.7	0.3	13.0	-0.8	0.3	.
NNC(=O)c1cc2ccccc2cc1O	2.1	-4.8	-9.4	14.7	37.4*	1.5	-4.7
O=C(O)C1C2C=CC(C2)C1C(=O)NCc1cccnc1 (stereo unspecified)	0.9	-4.6	-1.9	2.7	77.0*	1.2	-9.0
